# Laboratory results from PubChem BioAssay AID493169 (National Center for Advancing Translational Sciences (NCATS), 2011).
# Results filed as inconclusive are left out. Unmarked numbers belong to inactive results. The source made the active and inactive calls. Calls come from the whole dose curve; as a rule, active = well fitted inhibition curve with a large enough effect; inconclusive = small, poorly fitted or top-dose-only effect; inactive = flat fitted curve, though single readings scatter.
# Test: CHOP2 Reporter Counterscreen Assay for Inhibitors of Ubiquitin-specific Protease USP2a;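 note: activated enterokinase alone at 50 pM in a cell-free format rather than USP2a or CHOP2; nearly all actives have a fitted effect of over 55% in size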
# Conditions: purified enterokinase, fluorogenic substrate, 485/531 nm; series mostly up to 38.3 µM; activity change, negative = inhibition: at the top concentration
# Outline: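 Fluorescence (485/531 nm) read 10 min after adding 25nM reporter substrate to 50 pM activated EK preincubated 30 min RT with compound; Tris pH 8.0/CaCl2/CHAPS buffer. Data normalized to buffer-alone inhibition; concentration-response curves fitted.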
# % is set by controls: 0 for no effect and ±100 for the full control effect; potency is the fitted concentration of half-maximal effect.
Compound,Potency,"activity change, negative = inhibition [%]"
Cc1c2c(=O)n(-c3nc4ccccc4s3)nc-2cc(O)n1Cc1ccccc1,11.2 µM (active),
O=C(Nc1nnc(-c2ccco2)s1)C1CCCCC1,,-0.811
COc1ccc(C(=O)OCC(=O)c2c[nH]c3ccccc23)c(OC)c1,,-3.08
Cc1ccc(/C(N)=N/OC(=O)Oc2ccccc2)cc1,,-0.304
O=C(NC1CCCCC1)C(c1ccco1)N(C(=O)c1csnn1)c1cccc(F)c1 (stereo not given),,-1.19
CNS(=O)(=O)c1cccc(C(=O)OCC(=O)c2cc(C)n(-c3ccc4c(c3)OCO4)c2C)c1,,8.11
O=C1Nc2ccc(S(=O)(=O)N3CCCCCC3)c3cccc1c23,,-0.53
CCOc1ccc(NC(=O)c2cccc(-n3cnnn3)c2)cc1,,7.23
O=C(/C=C1\NC2(CCCC2)Cc2ccccc21)C(=O)N/N=C/c1ccc(O)c(O)c1,4.47 µM (active),
CC(=O)c1ccc(NC(=O)CC(NCCC2=CCCCC2)C(=O)O)cc1 (stereo not given),,2.06
O=C(NN1C(=O)/C(=C/C=C/c2ccco2)SC1=S)c1ccncc1,2.51 µM (active),
CCn1nnnc1SCC(=O)Nc1cccc(C)n1,,6.12
Nc1c(C(=O)Nc2ccc3c(c2)OCCO3)nnn1CCc1ccccc1,,-1.84
CCCNC(=O)CS(=O)Cc1nc(-c2ccccc2C)oc1C (stereo not given),,1.46
O=C1Nc2ccccc2SC(c2ccccc2)C1O (stereo not given),7.94 µM (active),
COC(=O)CSc1nnc(NC(=O)C2CC(=O)N(c3ccc(F)cc3)C2)s1 (stereo not given),10 µM (active),
Cc1ccc(C(=O)N/C(=C/c2ccco2)C(=O)Nc2cccc(C(=O)O)c2)cc1,10 µM (active),
O=C(Nc1ccc2c(c1)OCO2)NC1(C(F)(F)F)Oc2ccccc2O1,,-0.462
COc1cc(C)ccc1OCCOc1cc(C)ccc1Cl,,0.822
CCCCNc1nc2ccccc2nc1NS(=O)(=O)c1cccs1,,3.62

Compound,Potency,"activity change, negative = inhibition [%]"
FC(F)(F)C1=Nc2cccc3cccc(c23)N1,,2.43
O=C(CSc1nnnn1-c1ccc(F)cc1)c1ccc(O)c(O)c1,12.6 µM (active),
O=C(CSc1nc2ccccc2c(=O)n1CC1CCCO1)NCc1ccccc1 (stereo not given),,-3.39
Cc1ccc(OCC(=O)Nc2ccc(N3CCCC3)cc2)cc1C,10 µM (active),
O=C1OC[C@@H]2CCCN2C(=O)[C@@H](CC(=O)N(CCO)Cc2ccccc2)C/C=C\C[C@@H]1Cc1ccc(F)cc1,,0.34
CC(C)N(C(=O)c1sc2cc([N+](=O)[O-])ccc2c1Cl)C(C)C,,11
COc1cccc(/C=N/n2c(SC)nnc2-c2ccccc2)c1O,,3.06
COCc1cc(C)nc(OCC(=O)N/N=C\c2cc(C)n(-c3cccc(C(F)(F)F)c3)c2C)c1C#N,,-0.186
O=C1CC(c2ccc(Cl)cc2)SC(N(c2ccccc2)c2ccccc2)=N1 (stereo not given),,1.87
C#CCOCCOCCOCCNc1nc(N2CCN(C(=O)CCCCCCCCCCNC(=O)Cn3cc(CCCCCN)nn3)CC2)nc(N2CCN(C(=O)CCCCCCCCCCNC(=O)[C@H](CO)n3cc(CCCCCN)nn3)CC2)n1,11.2 µM (active),
c1coc(CNc2nc(-c3cccs3)cs2)c1,,-0.623
Cc1ccc(NC(=O)CN2C(=O)N/C(=C/c3ccco3)C2=O)cc1,5.01 µM (active),
CCOc1ccc(CCn2c(-c3ccco3)nc3ccccc3c2=O)cc1OCC,,4.41
O=C(CSc1nnc(SCc2ccccc2)s1)N/N=C/C=C/c1ccco1,2.51 µM (active),
Cc1ccc(C(=O)N(C)CC(=O)Nc2cccc(C)c2C)o1,,7.01
COC(=O)c1cc2sc(Cl)cc2n1Cc1nc(-c2ccccc2)oc1C,,0.214
COc1ccc(-c2cc(C(F)(F)F)nc(S(C)(=O)=O)n2)cc1,,-3.17
CC1CCCCC1NC(=O)CSCC(=O)O (stereo not given),,4.32
Cc1cc(C(=O)OCC(=O)c2cccc([N+](=O)[O-])c2)c2cccc(C)c2n1,,0.46
Cc1ccc(N(CC(=O)Nc2ccc(S(=O)(=O)N3CCOCC3)cc2)S(C)(=O)=O)cc1C,,2.83
